NADH enzymes: inhibitors of PK/LDH coupling enzymes, profiling panel, artefact control, biochemical, MLSMR library; 65,000 compounds, 0.02% hits; AID 774, 2007; IC50, µM (series often up to 10 µM), for inactives: at the top dose inhibition; coupled PK/LDH NADH assays, four targets;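 active means single-dose screening hits from any of four coupled enzyme assays that gave an IC50 when retested across doses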;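 further: the DPM-DC format reads NADH fluorescence rather than 340 nm absorbance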
DPM-DC inhibit: S. pneumoniae DPM-DC inhibitors, primary screen, biochemical, PK/LDH-coupled NADH fluorescence; calls only at 10 µM; diphosphomevalonate decarboxylase (Streptococcus pneumoniae D39); 65,000 compounds, 0.49% hits; purified DPM-DC;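 active means the 320 compounds with the highest percent inhibition in the single-dose primary screen, excluding strongly autofluorescent ones, cut at about 32% in these data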;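 further: kinetic rate of NADH fluorescence loss reporting ADP formed by the decarboxylase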
Spn PMK inh: S. pneumoniae PMK inhibitors, primary screen, biochemical, mevalonate pathway, pilot trial included; 65,000 compounds, 0.49% hits; purified PMK, PK/LDH-coupled NADH absorbance 340 nm; inhibition, % at 10 µM;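 active means top-ranked compounds by inhibition in the single 10 µM screen, taking a fixed number of the strongest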;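 further: 0% = full reaction with DMSO carrier and 100% = background rate without enzyme reaction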
MK inhibit: S. pneumoniae MK inhibitors, primary screen, biochemical, PK/LDH-coupled NADH absorbance; mevalonate kinase [Streptococcus pneumoniae D39]; purified MK, PK/LDH-coupled NADH absorbance 340 nm; inhibition, % at 10 µM; 65,000 compounds, 0.48% hits; AID 555, 2006;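 active means ranked among the strongest by inhibition in the single 10 µM screen, a fixed top-ranked set picked for dose follow-up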
Numbers without * were called inactive; i = inactive; nt = not tested or not shown; + = active, no number. Hits are enriched below; roughly 1.3% of the tested compounds scored in any of these assays.

SMILES	NADH enzymes	DPM-DC inhibit	Spn PMK inh	MK inhibit
NC(=O)C1CC(=O)N(Cc2ccc3c(c2)OCO3)C(=Nc2ccccc2)S1 (stereo not drawn)	6.0%	i	18.0	0.0
O/N=C1/CCCSc2ccccc21	4.0%	i	8.0	4.0
COc1ccc(C2=CC(c3ccc(Cl)cc3)n3cnnc3N2)cc1OC (stereo not drawn)	11.0%	i	6.0	7.0
CCOc1ccccc1OCC(=O)Nc1ccc(N2CCCCC2)cc1	16.0%	+	0.0	4.0
C=CCc1ccccc1OCCCCN1CCCC1	6.0%	i	9.0	45.0*
Cc1ccc(C)c(N2CCN(c3cc(C)nc4nnnn34)CC2)c1	2.0%	i	7.0	0.0
O=C(NCc1ccccc1)C1C2C=CC3(CN(Cc4cccnc4)C(=O)C13)O2 (stereo not drawn)	11.0%	i	27.0*	0.0
Cc1ccc(-c2cc(C(F)F)n3ncc(C(=O)NCc4ccco4)c3n2)cc1	4.0%	nt	2.0	6.0
CCOC(=O)c1[nH]c2ccccc2c1NC(=O)CC(C)(C)C	8.0%	i	3.0	4.0
Cc1ccc(C(=O)Nc2ncc(Cc3ccc(F)cc3)s2)o1	4.0%	i	5.0	0.0
Cc1ccc2c(c1)N(CC(=O)NCCc1c[nH]c3ccccc13)C(=O)CO2	3.0%	i	10.0	0.0
CC(=O)NC(CCS(C)(=O)=O)C(=O)Nc1c(C)cccc1C (stereo not drawn)	16.0%	i	1.0	47.0*
CCc1nn(CC(=O)NCCN2CCN(C)CC2)c(=O)c2cc3occc3n12	7.0%	i	21.0	0.0
Cc1cccc(NC(=O)CCCCCN2C(=O)c3ccccc3C2=O)n1	2.0%	i	11.0	3.0
CC(C)C(=O)Nc1cccc(NC(=O)CCN2C(=O)c3ccccc3S2(=O)=O)c1	6.0%	i	8.0	9.0
CCS(=O)(=O)c1ccc(O)c(NC(=O)c2cc(OC)c(OC)c(OC)c2)c1	2.0%	i	0.0	0.0
Cc1ccc(-c2cc(C(F)(F)F)n3ncc(C(=O)NCc4ccco4)c3n2)cc1	18.0%	+	9.0	8.0
Nc1nc(SCC(=O)N2CCCc3ccccc32)n(-c2ccccc2)n1	1.0%	i	1.0	1.0
O=C(NC1CCCCC1)C1CC(=O)N(c2ccc(Cl)cc2)C1 (stereo not drawn)	13.0%	i	28.0*	11.0
CCOC(=O)c1[nH]c2ccccc2c1NC(=O)c1ccc(Br)o1	20.0%	i	0.0	54.0*
CN(C)CCN(C)Cc1ccc2c(c1)Cc1ccccc1-2	1.0%	i	0.0	4.0
O=C(NC1CCCC1)C1CC(=O)N(C2CCCCCCC2)C1 (stereo not drawn)	5.0%	i	11.0	3.0
O=C(NCCc1ccccc1)C1CCN(S(=O)(=O)c2ccc(-c3nn[nH]n3)cc2)CC1	7.0%	i	15.0	0.0
CCOc1ncccc1C(=O)OCc1cc(=O)n2c(n1)sc1ccccc12	8.0%	i	25.0*	0.0
CCOc1ccc(C2CC(c3cccc(OC)c3OC)n3nnnc3N2)cc1Cl (stereo not drawn)	4.0%	i	9.0	2.0
SMILES	NADH enzymes	DPM-DC inhibit	Spn PMK inh	MK inhibit
COC(=O)c1cc2oc(C)cc2n1CC(=O)Nc1ccc(OC)c(OC)c1OC	6.0%	i	8.0	7.0
COC(=O)c1sccc1NC(=O)c1ccc2c(c1)OCO2	2.0%	i	0.0	7.0
COc1ccc(F)cc1S(=O)(=O)Nc1ccc(C)cc1	5.0%	i	0.0	14.0
COCCNC(=O)c1cnn2c(C(F)(F)F)cc(-c3ccc4c(c3)OCO4)nc12	24.0%	+	10.0	11.0
CC1CCN(S(=O)(=O)c2ccc(NC(=O)CN3CCN(c4ccccc4)CC3)cc2)CC1	8.0%	i	11.0	4.0
Cc1ccc(-n2c(CSc3nc(C)cc(C)n3)nnc2SCC(=O)NCc2ccco2)cc1	11.0%	i	26.0*	4.0
CCOC(=O)COn1c2c(c3c4no[n+]([O-])c4ccc31)CCCC2	6.0%	i	12.0	5.0
CC(Sc1nnnn1-c1ccccc1)C(=O)Nc1ccc(Cl)cn1 (stereo not drawn)	3.0%	i	15.0	0.0
Cn1nnnc1SCC(=O)N1CCN(c2cccc(Cl)c2)CC1	2.0%	i	0.0	1.0
N#CC(C#N)=c1ccc2c(c1)NC1(CCCCC1)N=2	12.0%	i	13.0	9.0
c1ccc(N2CCN(Cc3nnnn3C3CCCCC3)CC2)cc1	7.0%	i	13.0	8.0
CC(C)n1c(-c2ccc(N(C)C)cc2)nc2ccccc21	9.0%	nt	9.0	9.0
CCCOc1ccc(-c2nnn(CC(=O)Nc3cccc(C(=O)OC)c3)n2)cc1	3.0%	i	26.0*	2.0
COc1cccc(C(=O)Nc2ccc(NC(=O)C(C)C)nc2)c1	16.0%	+	2.0	11.0
CCOc1ccc(-c2nnn(CC(=O)Nc3cccc(OC)c3)n2)cc1OCC	6.0%	i	13.0	5.0
CCN(CC)c1ccc(NC(=O)CSc2nc(C)cc(=O)[nH]2)cc1	3.0%	i	3.0	5.0
CCOC(=O)N1CCC(N2C(=O)c3ccccc3C2Nc2cc(C(=O)OC)cc(C(=O)OC)c2)CC1 (stereo not drawn)	0.0%	nt	0.0	0.0
N#Cc1cc2ccccc2nc1SCc1cccnc1	12.0%	i	29.0*	7.0
Cc1cc(C(=O)OCn2nnc3ccccc3c2=O)c(C)n1-c1ccccc1	6.0%	i	12.0	5.0
COc1cc(OC)c(NC(=O)CCc2nc(-c3cccs3)no2)cc1Cl	6.0%	i	12.0	6.0
CCS(=O)(=O)c1ccc(O)c(NC(=O)Nc2ccccc2)c1	20.0%	i	18.0	42.0*
CCOC(=O)C1CCN(c2c(N3CCN(Cc4ccccc4)CC3)c(=O)c2=O)CC1	4.0%	i	6.0	6.0
CN1CC(=O)NC1=NC(=O)c1ccc(Cl)c(S(=O)(=O)N2CCCCCC2)c1	9.0%	i	28.0*	0.0
O=C(CCN1C(=O)c2ccccc2C1=O)NC1=NCCS1	19.0%	i	51.0*	6.0
CC(C)OC(=O)CCC1(C(=O)O)CCC(=O)NC1 (stereo not drawn)	12.0%	i	25.0*	11.0
SMILES	NADH enzymes	DPM-DC inhibit	Spn PMK inh	MK inhibit
Cc1cc(=O)[nH]c2ccccc12	15.0%	+	9.0	0.0
CCOC(=O)C1CCN(Cc2ccc(OC)cc2OC)CC1	18.0%	i	0.0	51.0*
CCc1ccccc1OCCCCN1CCCC1	8.0%	i	3.0	71.0*
COC(=O)c1cc2occc2n1CC(=O)Nc1ccc(OC)c(OC)c1OC	35.0%	+	0.0	22.0
O/N=C1\CCC\C1=C/c1ccco1	15.0%	+	8.0	4.0
CCN(CC)CCNC(=O)CCCCn1c(=S)[nH]c2c([nH]c3ccc(OC)cc32)c1=O	14.0%	i	1.0	42.0*
CCn1cc(C(=O)O)c(=O)c2cnc(N3CCN(C(=O)Nc4cccc5ccccc45)CC3)nc21	6.0%	i	9.0	7.0
COCC(C)NCc1ccc(C)cc1C (stereo not drawn)	20.0%	i	1.0	52.0*
Fc1ccccc1OCCCN1CCOCC1	17.0%	i	0.0	52.0*

Screening data as filed in PubChem BioAssay.
